Experiment [1] is described as follows: NCI Yeast Anticancer Drug Screen. Data for the rad50 strain (AID 155).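 Further: 0% = growth of vehicle-only cultures of the same strain.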 To be noted: S. cerevisiae rad50 strain growth inhibition, stronger effect = higher value; at 50.0 µM unless noted. An outline of the steps:
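Growth of the mutant yeast was measured after compound exposure and referenced to vehicle-treated cultures.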

The nature of experiment [2]: NCI Yeast Anticancer Drug Screen. Data for the mec2-1 strain (AID 157). To be noted: S. cerevisiae mec2-1 strain, stronger effect = higher value; at 50.0 µM unless noted. An outline of the steps: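 Test agents were screened against the mec2-1 yeast strain, with defined DNA repair or cell cycle alteration. Growth was scored as inhibition against vehicle-only controls.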
Experiment [3] is described as follows: NCI Yeast Anticancer Drug Screen. Data for the sgs1 mgt1 strain (AID 161).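 Further: 0% = growth of cultures given vehicle only.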 To be noted: S. cerevisiae sgs1 mgt1 strain, stronger effect = higher value; at 50.0 µM unless noted. The gist of the method:
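Inhibition of yeast growth, normalised to vehicle-treated controls, is reported for a strain bearing genetic alterations in DNA damage repair.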

Experiment [4] is described as follows: NCI Yeast Anticancer Drug Screen. Data for the cln2 rad14 strain (AID 165).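 Further: 0% = growth equal to vehicle treated cultures.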 To be noted: S. cerevisiae cln2 rad14 strain, stronger effect = higher value; at 50.0 µM unless noted. An outline of the steps:
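Growth of compound-exposed yeast (cln2 rad14 genotype) measured and expressed as inhibition relative to vehicle.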

Experiment [5] can be described thus: NCI Yeast Anticancer Drug Screen. Data for the bub3 strain (AID 167). Conditions: S. cerevisiae bub3 mutant strain, stronger effect = higher value; at 50.0 µM unless noted. The gist of the method:
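Whole-cell yeast assay. The mutant strain was incubated with compounds, and growth inhibition was determined by comparison with vehicle-treated cells.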

Experiment [6] can be described thus: NCI Yeast Anticancer Drug Screen. Data for the mlh1 rad18 strain (AID 175). To be noted: S. cerevisiae mlh1 rad18 strain growth inhibition, stronger effect = higher value; at 50.0 µM unless noted. The gist of the method:
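In this whole-cell yeast screen, a strain with altered DNA damage repair is challenged with compound, and its growth is measured against matched vehicle-treated controls.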

We go through 20 compounds from PubChem BioAssay (NCI).

The panel holds about 79,000 compounds, 15% with a hit somewhere; the sample as a whole holds those more often. A number with no mark means an inactive call. Active and inactive are the calls of the source. No stated cut-off is given here; in the data, active means growth inhibition above about 70%; inactive means the rest.

In the case of `CCOC(=O)c1ccc(NC(=S)Nc2ncccc2C)cc1`, the growth inhibition in experiment [1] is 15.8%; in experiment [2], 11.4%; in experiment [3], 42.5%; in experiment [4], -3.3%; in experiment [5], 34.3%; in experiment [6] it was 21.2%.

`CCNC(=O)c1ccccc1S(C)=O` (stereo not given): the growth inhibition in experiment [1] is -18.8%; in experiment [2], -19.3%; in experiment [3], -17.9%; in experiment [4], -8.25%; in experiment [5], -9.15%; in experiment [6], -20.1%.

As to `COc1ccc2c(c1)[n+](=O)c(C(=O)C/C(=N\NC(=O)C[N+](C)(C)C)C(=O)Nc1cc(Cl)ccc1Cl)c(C)n2O`, the growth inhibition was -27.9% in experiment [1]; -12.7% in experiment [2]; -43.6% in experiment [3]; 9.3% in experiment [4]; -23.1% in experiment [5]; -23.4% in experiment [6].

`O=C1CC(c2ccccc2)N1c1ccccc1` (stereo not given): the growth inhibition in experiment [1] was -17.9%; in experiment [2], -34%; in experiment [3] it was -11.3%; in experiment [4], -20.6%; in experiment [5] it was -10.9%; in experiment [6], -22.8%.

For `Cc1ccccc1C(=O)c1cccc2cccc(C(=O)c3ccccc3C)c12`, the growth inhibition in experiment [1] was 13%; in experiment [2] it was 0.75%; in experiment [3] it was -10.8%; in experiment [4] it was 7.8%; in experiment [5], 10.8%; in experiment [6], 1.15%.

Take `COc1ccc(C2OC3=C(Nc4ccccc4N3)C2=O)cc1` (stereo not given): the growth inhibition is 19.5% in experiment [1]; 5.8% in experiment [2]; 27.4% in experiment [3]; 14.1% in experiment [4]; -14.3% in experiment [5]; 46.2% in experiment [6].

Turning to `CCOC(=O)Cn1c(=O)[nH]c(=O)c2c1ncn2Cc1ccccc1`, the growth inhibition in experiment [1] is 32.9%; in experiment [2] it was -2.35%; in experiment [3], -3.1%; in experiment [4], 13.2%; in experiment [5], 30.2%; in experiment [6], 25.7%.

Consider `CCCC(C)C(=O)OC(CC)CC` (stereo not given), for which the growth inhibition in experiment [1] is 31.4%; in experiment [2], 1.55%; in experiment [3], 13.1%; in experiment [4] it was -18.2%; in experiment [5] it was 5.65%; in experiment [6], 11.4%.

In the case of `O=C1CCCCC(=O)NCCCCCCN1`, the growth inhibition is -7.95% in experiment [1]; -2.65% in experiment [2]; -18.4% in experiment [3]; -21.4% in experiment [4]; -12.4% in experiment [5]; 1.85% in experiment [6].

Turning to `Cc1ccc(C(=O)O)c(/C=C2\Cc3cc(C)cc(C)c3C2=O)c1`, the growth inhibition was 21.1% in experiment [1]; 14.8% in experiment [2]; 24.6% in experiment [3]; 16.6% in experiment [4]; 9.85% in experiment [5]; 29.7% in experiment [6].

Regarding `CN(C)C(Cc1cnc[nH]1)C(=O)N1CCCC1C(N)=O` (stereo not given), the growth inhibition in experiment [1] is -22.4%; in experiment [2] it was -45.8%; in experiment [3] it was -9.65%; in experiment [4], -0.8%; in experiment [5], -20.8%; in experiment [6] it was 5.85%.

Turning to `CCOC(=O)NC(=S)c1ccc[nH]1`, the growth inhibition is -10.7% in experiment [1]; -42.2% in experiment [2]; 0.2% in experiment [3]; 4.6% in experiment [4]; -36.8% in experiment [5]; -20.2% in experiment [6].

For `Cc1cc(C)c(CC(=O)c2ccccc2)c(C)c1`, the growth inhibition was 0% in experiment [1]; -9.5% in experiment [2]; -1.9% in experiment [3]; -32% in experiment [4]; 0.95% in experiment [5]; -5% in experiment [6].

On to `O=C(O)c1ccccc1S(=O)Cc1ccc(Br)cc1` (stereo not given), for which the growth inhibition in experiment [1] was -10.6%; in experiment [2], -10.6%; in experiment [3] it was -23.1%; in experiment [4], -6.1%; in experiment [5], -0.3%; in experiment [6], 3.5%.

Take `COc1cc(Cc2nccc3cc(OC)c(OC)cc23)c(C(C)=O)cc1OC`: the growth inhibition was 21.9% in experiment [1]; -22.9% in experiment [2]; 19.1% in experiment [3]; 14.1% in experiment [4]; 22% in experiment [5]; 22.4% in experiment [6].

In the case of `CSCCCCC(N)C(=O)O` (stereo not given), the growth inhibition in experiment [1] was 0.05%; in experiment [2], 3%; in experiment [3] it was -0.9%; in experiment [4], -14%; in experiment [5] it was 12.4%; in experiment [6], -3.85%.

On to `CCCC(=O)OCC1OC(n2cc(F)c(=O)[nH]c2=O)CC1OC(=O)CCC` (stereo not given), for which the growth inhibition is 4.1% in experiment [1]; 7.9% in experiment [2]; 13.9% in experiment [3]; -4.3% in experiment [4]; -13.9% in experiment [5]; 10.2% in experiment [6].

Consider `CCC1([N+](=O)[O-])COC(CCc2ccccc2)OC1` (stereo not given), for which the growth inhibition in experiment [1] was 6.3%; in experiment [2], -20.9%; in experiment [3], 10.8%; in experiment [4] it was -30.1%; in experiment [5], -0.25%; in experiment [6], -19.9%.

For the compound `CC(C)CC(C)COC(=O)c1c(Cl)c(Cl)c(Cl)c(Cl)c1C(=O)O` (stereo not given), the growth inhibition is 66.6% in experiment [1]; 62.6% in experiment [2]; 77.9% (active) in experiment [3]; 63.4% in experiment [4]; 72.8% (active) in experiment [5]; 77.3% (active) in experiment [6].

With `O=C(O)c1cc(Cl)c2ccccc2c1O`, the growth inhibition was 46.8% in experiment [1]; 45.8% in experiment [2]; 46.8% in experiment [3]; 31.6% in experiment [4]; 42.1% in experiment [5]; 33.1% in experiment [6].
